# Assay outcomes from PubChem.
# Tg IFNy HTS – blocks Toxoplasma gondii growth in the presence of IFN-gamma. Toxoplasma gondii growth in IFN-gamma-treated host cells; active compounds read low. 3.8% of 69,000 active. activity change, negative = inhibition, % (test concentration not listed); in the data active = activity change below about -70%, passing the limit was not always enough;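 also: host cells are HeLa cells infected with Toxoplasma gondii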
# * marks the source's active call; other numbers are inactive results; i = inactive; ! = not active in a repeat. Shown is part of a subset that was picked to be rich in hits.
SMILES,Tg IFNy HTS
COc1ccc(-c2nc(N3CCc4ccccc4C3)c3ccccc3n2)cc1,63
Cc1cc2nc(C(NS(=O)(=O)c3cnn(C)c3C)C(C)C)cc(=O)n2[nH]1 (configuration not stated),3
CN(C)C(=O)N1CCC(c2nnc3ccc(C(=O)C4CCC4)cn23)C1 (configuration not stated),9
CCN(CC)c1ncnc2c1cnn2CC(=O)NCc1ccc(F)cc1F,-104*
O=C(CCC1CCCC1)N1CCc2c([nH]c3ccccc23)C1c1ccc(Cl)cc1 (configuration not stated),-106*
CCOc1ccc(C(=O)NCCc2csc(-c3ccc(OC)cc3)n2)cc1,38
Cn1cc(CN2CCC(C(O)(c3ccccc3)c3ccccc3)CC2)cn1,4
CCn1c(CNC(=O)C2CCC2)nc2c1CN(C(=O)c1ccc(OC)cc1)CC2,22
COc1ccc(OC)c(CNC(=O)c2nc(N3CCOCC3)c3ccccc3n2)c1,-40
COCCC(=O)N1Cc2nccn2CC(COCc2cccnc2)C1 (configuration not stated),-2
CCN(CC)CCCNC(=O)c1ccc(-c2nc(CN3CCN(c4ccccc4)CC3)c(C)o2)cc1,-104*
CCOc1ccc(-c2nc3c(s2)CN(S(=O)(=O)c2cccc(Cl)c2C)CC3)cc1,-65
Cc1cccc(-c2nc(Cn3nnc(-c4nc(-c5ccccc5)no4)c3C)c(C)o2)c1,-9
Cc1ccc(NC(=O)Cn2c(=O)cc(C(=O)N3CCc4ccccc4C3)c3ccccc32)cc1F,-48
COc1cc(-c2cccc(NC(C)=O)c2)cc(OC)c1OC,11
O=C(NCCNc1ccc(Cl)cc1[N+](=O)[O-])c1cccnc1,-5
CCN(CC)C(=O)c1cnc(C2CCCCN2C(=O)Cc2cn3ccsc3n2)nc1C (configuration not stated),17
O=C(CC1N=C2c3ccccc3N=C(SCc3ccc(Cl)cc3)N2C1=O)NCc1ccc(F)cc1 (configuration not stated),4
CCN(C(=O)c1ccc(CNc2ccc(C)cc2)cc1)C1CC1,54
CCn1nc(C(=O)Nc2ccccc2CN2CCCC2)c2ccccc2c1=O,13
CCOc1ccc(CNC(=O)Cn2ncc3c(N4CCC(C)CC4)ncnc32)cc1OCC,189
Cc1cc(C)n2nc(C(=O)NCCN3CCc4ccccc43)c(Cl)c2n1,88
COCC#Cc1ccc2c(c1)O[C@H](CN(C)C(=O)C1CCOCC1)[C@H](C)CN([C@@H](C)CO)S2(=O)=O,51
COc1ccc(OCCN(C)C(=O)C2CN(c3ncccn3)CCO2)cc1 (configuration not stated),4
COc1ccc(NC(=O)c2ccc3nc(-c4ccoc4)c(-c4ccoc4)nc3c2)cc1OC,57
SMILES,Tg IFNy HTS
O=C(c1cc(=O)n(-c2ccccc2)[nH]1)N1CCCC(CCc2ccc(F)cc2)C1 (configuration not stated),7
CCN(CC)c1ncnc2c1cnn2CC(=O)NCc1ccc(C(F)(F)F)cc1,56
NC(=O)C1CCN(C(=O)c2cc3cccnc3n(Cc3ccccc3F)c2=O)CC1,-13
CCCc1nc(C)cc(N2CCN(C(=O)c3ncn[nH]3)CC2)n1,5
CCCC#Cc1ccc2c(c1)O[C@@H](CN(C)Cc1ccccn1)[C@H](C)CN([C@@H](C)CO)S2(=O)=O,-29
COc1ccc(S(=O)(=O)Nc2ccc3c(c2)C(=O)N([C@@H](C)CO)C[C@@H](C)[C@@H](CN(C)Cc2ccc(C(F)(F)F)cc2)OCCCC[C@@H](C)O3)cc1,-109*
O=C(Nc1nonc1NC(=O)c1ccccc1)c1ccccc1,-19
CSc1noc(-c2ccc(Cl)cc2)c1C(=O)NC(=O)Nc1ccccc1Cl,-34
Cc1cnn(Cc2nc(-c3ccc(NC(=O)c4ccc(Cl)cc4)cc3)oc2C)c1,-87*
O=S(=O)(Cc1nc(-c2ccsc2)no1)c1ccc(Cl)cc1,-30
O=Cc1ccc(N2CCCCC2)cc1,-3
Cc1ccc(C)c(NC(=O)c2nnn(Cc3nc(-c4ccccc4)oc3C)c2C)c1,-25
CCc1cnc(N2[C@H](C#N)[C@H](c3ccc(C#Cc4ccccc4F)cc3)[C@H]2CO)s1,-55
Cc1ccc(-c2nc(C(=O)Nc3cc(C)on3)c3n2CCCCC3)cc1,-110*
CCn1c(SCc2nc(-c3ccc(C)cc3)oc2C)nc2c(=O)[nH]cnc21,24
C[C@@H]1CCCCO[C@@H](CN(C)Cc2ccncc2)[C@H](C)CN([C@@H](C)CO)C(=O)c2cc(NC(=O)Cc3ccccc3)ccc2O1,120
CCOc1cccc(C2c3[nH]c4ccccc4c3CCN2C(=O)c2cccc(F)c2)c1 (configuration not stated),-123*
CC/C=C/CC(=O)Nc1cccc(NC(=O)Cc2ccccc2)c1,-12
CNS(=O)(=O)c1ccc(CN2CCN(Cc3cccc(F)c3)CC2)cc1,-3
CCOC(=O)C1CCN(C(=O)c2nn(-c3ccccc3)nc2C)CC1,-5
COc1nc(Nc2ccccc2)nc(OC)n1,-116*
CCn1ncnc1CN1CCCC(c2n[nH]c(=O)n2-c2ccccc2)C1 (configuration not stated),-19
CCOc1ccccc1-c1noc(-c2nnn(Cc3nc(-c4ccc(C)cc4)oc3C)c2C)n1,-17
Cn1c(=O)c2c(nc(SCC(=O)Nc3nc(-c4cccs4)cs3)n2C)n(C)c1=O,-103*
C=CC[C@@H]1CC=C[C@@H](C)N1C(=O)c1cnc2sc(C)c(C)n2c1=O,-6
O=C(Cc1cccc(F)c1)N1CCC2(CC1)CC(N1CCCC1)CO2 (configuration not stated),44
CC1CCN(C(=O)c2cc3cccnc3n(Cc3ccc(F)cc3)c2=O)CC1,15
COCCC(=O)c1cc(-c2cnc(-c3cccnc3)nc2)cn1C,-39
COc1ccc(CN(C)C[C@H]2OCCCC[C@H](C)Oc3ccc(NC(=O)C4CCCCC4)cc3C(=O)N([C@@H](C)CO)C[C@@H]2C)cc1,271
